Source: PubChem BioAssay (NCATS)
Inconclusive results are not listed. Calls of active or inactive are those of the source. Calls come from the whole dose curve; as a rule, active = well fitted curve in the direction sought with a large enough effect; inconclusive = small, poorly fitted or top-dose-only effect, or another doubt; inactive = no such curve, though single readings can be large; an effect the other way counts as inactive or inconclusive.

What was measured:
[1] = tested on: NIH3T3; experiment: qHTS assay to identify novel small-molecules to repurpose for Merkel cell carcinoma treatment (AID 1296009); settings: MCC and control cell lines, CellTiter-Glo viability, 72 h; at 44.8 µM (top of the series) unless noted; note: nearly all actives have a fitted effect of over 60% in size
Summary of the method: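 After compound transfer in DMSO, plates were kept 72 hr at 37 degree celsius. Luminescent ATP signal from CellTiter-Glo served as viability measure, normalized against DMSO and no-cell controls.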

[2] = tested on: C33A; experiment: Primary qHTS to identify gynecologic anti-cancer compounds using libraries of approved drugs and bioactive compounds (AID 1345084); settings: Gynecologic cancer cell panel viability, ATPlite luminescence, 48 h; series mostly up to 57.5 µM; note: nearly all actives have a fitted effect of over 55% in size
Summary of the method: (§1)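 ATP-based viability (ATPlite), 1,000 cells/well, 16 h pre-incubation, 48 h compound at 37 C, 5% CO2, 15 min RT before read.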

[3] = tested on: CAOV3; experiment: as above; settings: Gynecologic cancer cell panel viability, ATPlite luminescence, 48 h; series mostly up to 57.5 µM
Summary of the method: as §1

[4] = tested on: CASKI; experiment: as above; settings: Gynecologic cancer cell panel viability, ATPlite luminescence, 48 h; series mostly up to 57.5 µM
Summary of the method: as §1

[5] = tested on: Es-2; experiment: as above; settings: Gynecologic cancer cell panel viability, ATPlite luminescence, 48 h; series mostly up to 57.5 µM
Summary of the method: as §1

[6] = tested on: HeLa; experiment: as above; settings: Gynecologic cancer cell panel viability, ATPlite luminescence, 48 h; series mostly up to 57.5 µM
Summary of the method: as §1

[7] = tested on: Hek293T; experiment: as above; settings: Gynecologic cancer cell panel viability, ATPlite luminescence, 48 h, control line for the selectivity index; series mostly up to 57.5 µM
Summary of the method: as §1

[8] = tested on: JEG-3; experiment: as above; settings: Gynecologic cancer cell panel viability, ATPlite luminescence, 48 h; series mostly up to 57.5 µM
Summary of the method: as §1

Measured: Potency

CC(=O)OC[C@]1(O)[C@H]2[C@H](OC(=O)CC(C)C)OC=C(CO[C@@H]3O[C@H](CO)[C@@H](O)[C@H](O)[C@H]3O)[C@H]2C[C@@H]1O
inactive: [1] inactive [at 17.4 µM] | [2] | [3] | [4] | [5] | [6] | [7] | [8]

COC(=O)C1=COC(OC2OC(CO)C(O)C(O)C2O)C2C1CC(OC(=O)C(O)CC(=O)O)C2C (stereo not drawn)
inactive: [1] inactive [at 17.4 µM] | [2] | [3] | [4] | [5] | [6] | [7] | [8]

CC1C(=O)CC2C3C(O)CC(C(=O)O)C12CC3(C)C (stereo not drawn)
inactive: [1] | [2] | [3] | [4] | [5] | [6] | [7] | [8]

CNC(=O)O[C@H]1COc2ccc(N3CCN(C4COC4)CC3)cc2[C@@H]1NC(=O)c1ccc(F)cc1
inactive: [1] | [2] | [3] | [4] | [5] | [6] | [7] | [8]

C=C1CC2C3(C)C(O)CC(=O)C(C)(C)C3C(OC(C)=O)C(OC(C)=O)C2(C)C2C(=O)OC(C)(C(=O)OC)C(=O)C12C (stereo not drawn)
inactive: [1] inactive [at 17.4 µM] | [2] | [3] | [4] | [5] | [6] | [7] | [8]

C=C1C[C@@]23CC[C@@H]4[C@](C)(C(=O)O)CCC[C@@]4(C)C2=CC[C@H]1C3
inactive: [1] | [2] | [3] | [4] | [5] | [6] | [7] | [8]

CC1CCCC2OC2C(=O)c2c(O)cc(O)cc2CC(=O)O1 (stereo not drawn)
inactive: [1] | [2] | [3] | [4] | [5] | [6] | [7] | [8]

CC(/C=C/C1(O)C(C)CC(O)CC1(C)C)OC1OC(CO)C(O)C(O)C1O (stereo not drawn)
inactive: [1] | [2] | [3] | [4] | [5] | [6] | [7] | [8]

Cc1cc(Nc2ncc(Cl)c(Nc3ccccc3S(=O)(=O)C(C)C)n2)c(OC(C)C)cc1C1CCNCC1
inactive: [1] | [2] | [3] | [4] | [5] | [6] | [7] | [8]

CC1(C)OC(=O)C(OCC2CC2)=C1c1ccc(S(C)(=O)=O)cc1
inactive: [1] | [2] | [3] | [4] | [5] | [6] | [7] | [8]

COc1cc(/C=C/C(=O)OC2CC3CCC2(C)C3(C)C)ccc1O (stereo not drawn)
inactive: [1] | [2] | [3] | [4] | [5] | [6] | [7] | [8]

O=C(CCCCc1ccc2ccccc2c1)C(F)(F)F
inactive: [1] inactive [at 92 µM] | [2] | [3] | [4] | [5] | [6] | [7] | [8]

C=CC(C)(C)O[C@@H]1O[C@H](CO[C@@H]2OC[C@](O)(CO)[C@H]2O)[C@@H](O)[C@H](O)[C@H]1O
inactive: [1] | [2] | [3] | [4] | [5] | [6] | [7] | [8]

CC(=O)OC1C=C(C(=O)O)C2(CO)CCC(C)C(C)(CCc3ccoc3)C2C1 (stereo not drawn)
inactive: [1] inactive [at 17.4 µM] | [2] | [3] | [4] | [5] | [6] | [7] | [8]

C/C=C/C1=CC2=CC(=O)C(C)(O)C(OC(=O)c3c(C)cc(O)cc3O)C2CO1 (stereo not drawn)
inactive: [1] | [2] | [3] | [4] | [5] | [6] | [7] | [8]

COc1cc([C@@H]2Oc3c(OC)cc(CCCO)cc3[C@@H]2CO[C@@H]2O[C@H](CO)[C@@H](O)[C@H](O)[C@H]2O)ccc1O
inactive: [1] inactive [at 17.4 µM] | [2] | [3] | [4] | [5] | [6] | [7] | [8]
